Several values for one entry are separate records, joined by “and”; a condition that tells them apart may be missing. Identical values can stand only once. Inconclusive results are not listed. Some compounds were tested as several samples or in several runs, with calls that do not always agree. Activity calls are given as the source filed them. The call rests on the fitted dose curve; in most records, active means well fitted curve in the direction sought with a large enough effect; inconclusive means small, poorly fitted or top-dose-only effect, or another doubt; inactive means no such curve, though single readings can be large; an effect the other way counts as inactive or inconclusive.
Key:
[1] = Viability qHTS for spleen associated tyrosine kinase inhibitor (SYKi) drug resistant MV4-11 cells (AID 1963824); further: nearly all actives have a fitted effect of over 35% in size
Procedure, shortened: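 CellTiter-Glo luminescence, read 10 min after reagent addition, reports viability after a 72 hr compound exposure. Cells are an MV4-11 line made resistant to SYK inhibition, seeded at 500 per well onto compound-containing plates.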

[2] = Quantitative highthroughput screen to assess conditional lethalithy of NOMO1 cells grown in RPMI1640 with untreated serum (RPMI+s) (AID 1963876); further: nearly all actives have a fitted effect of over 35% in size;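 on Viability: 100% = DMSO wells and 0% = empty wells without cells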
Procedure, shortened: (§1)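 Each medium arm—HPLM with 10% dialyzed FBS, or RPMI1640 with 5 mM glucose and 10% untreated or dialyzed FBS—was screened against an 11-point, 3-fold compound titration for 48 h at 37 °C, with CellTiter-Glo luminescence as endpoint.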

[3] = Quantitative highthroughput screen to assess conditional lethalithy of NOMO1 cells grown in RPMI1640 with dialyzed fetal bovine serum (RPMI+ds) (AID 1963877); further: nearly all actives have a fitted effect of over 30% in size;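 on Viability: series mostly up to about 46 µM; 100% = DMSO control wells and 0% = empty wells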
Procedure, shortened: as §1

[4] = Quantitative highthroughput screen to assess conditional lethalithy of P12 Ichikawa cells grown in Human Plasma-Like Medium with dialyzed fetal bovine serum (HPLM+ds) (AID 1963879); conditions: Potency: viability; further: nearly all actives have a fitted effect of over 35% in size; on Viability: series mostly up to about 46 µM
Procedure, shortened: as §1

[5] = Quantitative highthroughput screen to assess conditional lethalithy of P12 Ichikawa cells grown in RPMI1640 with dialyzed fetal bovine serum (RPMI+ds) (AID 1963880); conditions: Potency: P12-Ichikawa viability; further: nearly all actives have a fitted effect of over 35% in size;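 on Viability: 100% = DMSO wells and 0% = empty wells on each plate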
Procedure, shortened: as §1

[6] = Quantitative highthroughput screen to assess conditional lethalithy of P12 Ichikawa cells grown in RPMI1640 with untreated serum (RPMI+s) (AID 1963881); conditions: Potency: viability; further: nearly all actives have a fitted effect of over 35% in size;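 on Viability: series mostly up to about 46 µM; 100% = DMSO wells and 0% = empty wells without cells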
Procedure, shortened: as §1

[7] = Cellular viability qHTS for adrenocortical cancer (ACC) cell line SW-13 (AID 1963989); conditions: SW-13 ACC cells viability, CellTiter-Glo, 48 h; activity (max response): stronger effect = lower value; further: nearly all actives have a fitted effect of over 65% in size;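 on activity (max response): cells grown in serum-free medium with ITS supplement; on the % scale 0 is the no-effect control and ±100 the full control effect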
Procedure, shortened: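 IC50 and maximal-response values come from four-parameter logistic fits of titration data. SW-13 cells in serum-free medium received compounds (up to 46 uM final) for 48 h before CellTiter-Glo luminescence.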

[8] = Cellular viability qHTS for adrenocortical cancer (ACC) cell line NCI-H295R (AID 1963990); further: nearly all actives have a fitted effect of over 60% in size
Procedure, shortened: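 Adrenocortical carcinoma cells, suspended at 300 000 cells/mL in serum-free DMEM plus ITS, rested overnight before pin transfer of compound. After two days' incubation, ATP-dependent luminescence was recorded and curve-fitted.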

[9] = Quantitative highthroughput screen to assess conditional lethalithy of NOMO1 cells grown in Human Plasma-Like Medium with dialyzed fetal bovine serum (HPLM+ds) (AID 1963878); further: nearly all actives have a fitted effect of over 35% in size;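 on Viability: 100% = DMSO wells and 0% = empty wells on each plate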
Procedure, shortened: as §1

[10] = Quantitative highthroughput screen to assess conditional lethalithy of SEM cells grown in Human Plasma-Like Medium with dialyzed fetal bovine serum (HPLM+ds) (AID 1963882); further: nearly all actives have a fitted effect of over 35% in size; on Viability: series mostly up to about 46 µM
Procedure, shortened: as §1

[11] = Quantitative highthroughput screen to assess conditional lethalithy of SEM cells grown in RPMI1640 with unreated serum (RPMI+s) (AID 1963883); further: nearly all actives have a fitted effect of over 35% in size;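 on Viability: 100% = DMSO wells and 0% = empty wells without cells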
Procedure, shortened: as §1

[12] = Quantitative highthroughput screen to assess conditional lethalithy of SEM cells grown in RPMI1640 with dialyzed fetal bovine serum (RPMI+ds) (AID 1963884); further: nearly all actives have a fitted effect of over 35% in size;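 on Viability: series mostly up to about 46 µM; 100% = DMSO control wells and 0% = empty wells without cells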
Procedure, shortened: as §1
Potency means the concentration at half of the fitted maximal effect.

S=P(N1CC1)(N1CC1)N1CC1
active: Potency [1] 3.32 µM
inactive: Potency [2] | Potency [3] | Potency [4] | Potency [5] | Potency [6] | activity (max response) [7] 10.4% | Potency [8]

CCc1cncnc1N1CCN(Cc2nc3ccc(C(F)(F)F)cc3[nH]2)CC1
active: Potency [1] 5.9 µM | Potency [8] 17.8 µM
inactive: Potency [2] | Potency [3] | Potency [9]

Cc1cc2c(cc1C1(c3ccc(C(=O)O)cn3)CC1)C(C)(C)CCC2(C)C
active: Potency [1] 0.468 µM | Potency [12] 0.0662 µM
inactive: Potency [2] | Potency [3] | Potency [4] | Potency [5] | Potency [6] | Potency [10] | Potency [11] | activity (max response) [7] 9.77% | Potency [8]

CC(=O)Oc1ccccc1C(=O)Nc1ncc([N+](=O)[O-])s1
inactive: Potency [2] | Potency [3] | Potency [6] | Potency [11] | Potency [12] | activity (max response) [7] 7.32% and 2.04% | Potency [8]
active: Potency [1] 11.9 µM and 20.9 µM

CCNC(=O)c1noc(-c2cc(C(C)C)c(O)cc2O)c1-c1ccc(CN2CCOCC2)cc1
active: Potency [1] 0.0073 µM | Potency [2] 0.0833 µM | Potency [3] 0.0833 µM | Potency [7] 0.0708 µM

CCCCn1c(=O)n(Cc2ccccc2F)c(=O)c2[nH]c(Cc3ccc(NC(C)=O)cc3)nc21
inactive: Potency [2] | Potency [9] | Potency [4] | Potency [5] | Potency [6] | Potency [10] | Potency [11] | Potency [12] | activity (max response) [7] -3.74%
active: Potency [1] 18.6 µM

Cc1cccc(C)c1OCC(=O)N[C@@H](Cc1ccccc1)[C@@H](O)C[C@H](Cc1ccccc1)NC(=O)[C@H](C(C)C)N1CCCNC1=O
active: Potency [1] 23.7 µM | Potency [8] 16.4 µM
inactive: Potency [2] | Potency [3]

CCCCC(F)(F)[C@@]1(O)CC[C@H]2[C@H](CC(=O)[C@@H]2CCCCCCC(=O)O)O1
active: Potency [1] 0.0295 µM
inactive: Potency [2] | Potency [3] | Potency [4] | Potency [5] | Potency [6] | Potency [10] | Potency [11] | Potency [12] | activity (max response) [7] 8.13% | Potency [8]

O=C(C1CC1)N1CC[C@@H](Cn2c(-c3ccc(-c4ccc5occc5c4)cc3)nc3cnccc32)C1
active: Potency [1] 14.8 µM
inactive: Potency [2] | Potency [3] | Potency [4] | Potency [5] | Potency [10] | Potency [11] | Potency [12]

CCCCOc1ccc(CC(=O)NO)cc1
inactive: Potency [2] | Potency [3] | Potency [9] | activity (max response) [7] -10.9% | Potency [8]
inactive and 18.6 µM (active): Potency [1]

c1cc(N[C@@H]2CCNC2)nc(-c2cnc3ccc(-c4cn[nH]c4)cn23)c1
active: Potency [1] 0.0066 µM | Potency [3] 5.9 µM | Potency [7] 3.98 µM
inactive: Potency [2] | Potency [8]

Cc1nc2ccc(C(=O)N3CCC4(CC3)CC(=O)c3c(cnn3C(C)C)C4)cc2[nH]1
active: Potency [1] 20.9 µM
inactive: Potency [2] | Potency [3] | Potency [8]

CN1CCC(CNc2ccc3ncc(-c4cccc(OC(F)(F)F)c4)n3n2)CC1
active: Potency [1] 41.1 nM and 132 nM | Potency [2] 23.5 µM | Potency [3] 23.5 µM | Potency [9] 18.7 µM | Potency [10] 5.9 µM | Potency [11] 4.69 µM | Potency [12] 1.32 µM | Potency [7] 15.8 µM | Potency [8] 8.91 µM

CC1(C)O[C@@H]2C[C@H]3[C@@H]4CCC5=CC(=O)C=C[C@]5(C)[C@@H]4[C@@H](O)C[C@]3(C)[C@]2(C(=O)CO)O1
inactive: Potency [1] | Potency [2] | Potency [3] | Potency [9] | activity (max response) [7] -5.21% | Potency [8]

c1cncc(CN2CCC(n3ncc4c(N5CCOCC5)nc(-c5ccc6[nH]ccc6c5)nc43)CC2)c1
active: Potency [1] 1.84 µM and 1.86 µM | Potency [2] 16.6 µM | Potency [5] 13.2 µM | Potency [6] 13.2 µM | Potency [11] 14.8 µM | Potency [12] 14.8 µM | Potency [8] 3.55 µM
inactive: activity (max response) [7] -29.6%

Nc1nc2[nH]cc(CCc3ccc(C(=O)N[C@@H](CCC(=O)O)C(=O)O)cc3)c2c(=O)[nH]1
inactive: Potency [2]
active: Potency [1] 0.263 µM | Potency [8] 3.16 µM

CN(C)C(=O)[C@H](O)[C@H](Cc1ccccc1)NC(=O)c1cc2cc(Cl)ccc2[nH]1
inactive: Potency [2]
active: Potency [1] 20.9 µM | Potency [10] 2.09 µM | Potency [11] 2.64 µM | Potency [12] 2.35 µM

Cc1cn(-c2cc(NC(=O)c3ccc(C)c(Nc4nccc(-c5cccnc5)n4)c3)cc(C(F)(F)F)c2)cn1
inactive: Potency [8]
active: Potency [2] 0.935 µM | Potency [4] 0.935 µM | Potency [5] 1.05 µM | Potency [6] 1.32 µM
inactive and 4.68 µM (active): Potency [1]

— PubChem BioAssay (NCATS)
